In PubChem BioAssay (NCI) one finds growth inhibition data, which are given here for 19 molecules.

A short description of assay [1]: NCI Yeast Anticancer Drug Screen. Data for the rad50 strain (AID 155).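 Further: 0% = growth of vehicle-only cultures of the same strain.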 As to conditions: S. cerevisiae rad50 strain growth inhibition, active compounds read high; at 50.0 µM unless noted. Summed up: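 Genetically altered yeast (DNA repair pathway); compound treatment; growth inhibition vs vehicle ctrl.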
Assay [2] in a line: NCI Yeast Anticancer Drug Screen. Data for the mec2-1 strain (AID 157). Conditions: S. cerevisiae mec2-1 strain, active compounds read high; at 50.0 µM unless noted. Summed up:
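Cells of the genetically defined mec2-1 yeast strain are incubated with test compound. Inhibition of growth is calculated against vehicle-treated controls.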

Assay [3] is described as follows: NCI Yeast Anticancer Drug Screen. Data for the sgs1 mgt1 strain (AID 161).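 Further: 0% = growth of cultures given vehicle only.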 As to conditions: S. cerevisiae sgs1 mgt1 strain, active compounds read high; at 50.0 µM unless noted. Summed up:
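Test agents were incubated with a DNA-repair-mutant yeast strain. Growth was then read and compared against vehicle-treated controls.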

Assay [4] is described as follows: NCI Yeast Anticancer Drug Screen. Data for the cln2 rad14 strain (AID 165).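 Further: 0% = growth equal to vehicle treated cultures.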 As to conditions: S. cerevisiae cln2 rad14 strain, active compounds read high; at 50.0 µM unless noted. The gist of the method:
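The screen exposed genetically defined yeast (cln2 rad14) to test compounds and scored growth inhibition relative to vehicle-treated controls.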

Assay [5] can be described thus: NCI Yeast Anticancer Drug Screen. Data for the bub3 strain (AID 167). As to conditions: S. cerevisiae bub3 mutant strain, active compounds read high; at 50.0 µM unless noted. Summed up: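 Yeast carrying a defined mutation is treated with each compound, and growth is compared with that of vehicle-exposed cells to give inhibition.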
Assay [6] is described as follows: NCI Yeast Anticancer Drug Screen. Data for the mlh1 rad18 strain (AID 175). Conditions: S. cerevisiae mlh1 rad18 strain growth inhibition, active compounds read high; at 50.0 µM unless noted. Summed up:
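Compound-treated yeast growth, normalised to vehicle controls. Strain bears defined DNA repair mutations.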

This is part of a sample that, as a whole, favours compounds with a hit. Of some 79,000 tested, about 15% had one in any assay. Unmarked numbers belong to inactive results. Active and inactive are the calls of the source. No stated cut-off is given here; in the data, active means growth inhibition above about 70%; inactive means the rest.

In the case of `Cc1ncc(CN=Cc2ccc(Cl)cc2)c(N)n1`, the growth inhibition is 9.8% in assay [1]; 17% in assay [2]; -9.45% in assay [3]; -12% in assay [4]; 8.9% in assay [5]; 13.2% in assay [6].
Turning to `CC(C)N1C(=O)N(Cl)C2C1N(Cl)C(=O)N2Cl` (configuration not stated), the growth inhibition in assay [1] is 15%; in assay [2], -0.4%; in assay [3] it was -6.7%; in assay [4], 22.6%; in assay [5] it was -3.55%; in assay [6], 53.9%.
Turning to `COc1ccccc1OC(=O)Nc1ccc(S(=O)(=O)NC2CCCCC2)cc1`, the growth inhibition was 12.1% in assay [1]; -10.8% in assay [2]; 0% in assay [3]; 2.25% in assay [4]; -5.95% in assay [5]; -2.2% in assay [6].
With `Nc1nnc2nc(C3(c4nc5nnc(N)n5[nH]c4=O)CCCC3=O)c(=O)[nH]n12`, the growth inhibition was 13.4% in assay [1]; -10.8% in assay [2]; -8.7% in assay [3]; 3.45% in assay [4]; 4.6% in assay [5]; 16.2% in assay [6].
Turning to `CON(C)C(=O)CNC(=O)OCC1c2ccccc2-c2ccccc21`, the growth inhibition in assay [1] is 8%; in assay [2] it was -6.05%; in assay [3], 5.35%; in assay [4] it was 2.15%; in assay [5] it was -5%; in assay [6] it was -29.3%.
As to `CC1(C)SC=C2C1=CSC2(C)C`, the growth inhibition was 0.2% in assay [1]; 2.1% in assay [2]; -6.35% in assay [3]; -26.2% in assay [4]; 4.6% in assay [5]; -3.65% in assay [6].
For `CCCC(=O)NC1CCCCC1`, the growth inhibition in assay [1] was -22.2%; in assay [2] it was 8.05%; in assay [3], -26.9%; in assay [4], 26.5%; in assay [5], -24.1%; in assay [6], -23.1%.
For the molecule `S=c1sc2c(s1)SCCCCSCCCCSc1sc(=S)sc1SCCCCSCCCCS2`, the growth inhibition was 13.3% in assay [1]; 8.6% in assay [2]; 1.1% in assay [3]; 16.1% in assay [4]; 6.75% in assay [5]; -29.4% in assay [6].
With `[N-]=[N+]=NC1(N=[N+]=[N-])C(=O)Nc2ccccc2C1=O` (configuration not stated), the growth inhibition in assay [1] is 15.5%; in assay [2], 14.8%; in assay [3] it was 2.55%; in assay [4], 3.65%; in assay [5], -10.2%; in assay [6], 12.6%.
As for `Nc1nc(=S)c2c(ncn2CCO)[nH]1`, the growth inhibition is -25.1% in assay [1]; -32.2% in assay [2]; 15.3% in assay [3]; 3.4% in assay [4]; -16.1% in assay [5]; 3.85% in assay [6].
In the case of `N#Cc1ccccc1NC(=O)C(=O)c1c(O)c2ccccc2oc1=O`, the growth inhibition in assay [1] was -13.8%; in assay [2], -6.8%; in assay [3], -16.1%; in assay [4], -16.9%; in assay [5], -12.2%; in assay [6], -25%.
In the case of `Cc1ccc(S(=O)(=O)N/N=C(/c2nc3ccc([N+](=O)[O-])cc3[nH]c2=O)C(O)c2ccc(C(O)/C(=N\NS(=O)(=O)c3ccc(C)cc3)c3nc4ccc([N+](=O)[O-])cc4[nH]c3=O)cc2)cc1` (configuration not stated), the growth inhibition is -16.6% in assay [1], -27.6% in assay [2], -26.2% in assay [3] and -32.7% in assay [5].
In the case of `O=C(Nc1ccccc1)C12CCC(CC1Br)C2` (configuration not stated), the growth inhibition in assay [1] is 4.95%; in assay [2] it was -9.25%; in assay [3] it was -9.7%; in assay [4] it was 7.6%; in assay [5] it was 1.75%; in assay [6], 14.2%.
As for `COc1ccc(-n2c(CCC(=O)O)nc3c2C(=O)c2ccccc2C3=O)cc1`, the growth inhibition in assay [1] was 31.6%; in assay [2] it was 17.6%; in assay [3], 34%; in assay [4], 49%; in assay [5] it was 14.7%; in assay [6] it was 14.2%.
As for `Cc1cn(C2CC3C(COC(c4ccccc4)N3O)O2)c(=O)[nH]c1=O` (configuration not stated), the growth inhibition is 0.1% in assay [1]; -8.65% in assay [2]; 21.2% in assay [3]; 2.7% in assay [4]; -2.95% in assay [5]; 7.15% in assay [6].
Turning to `Cc1cc(N)ccc1-c1cc(C)c(N)c(C)c1C`, the growth inhibition in assay [1] is -39.4%; in assay [2], -21.9%; in assay [3] it was -7.8%; in assay [4] it was 13.2%; in assay [5] it was -18.7%; in assay [6], -15.1%.
As for `CC(=O)Nc1ccc2ccccc2c1[N+](=O)[O-]`, the growth inhibition in assay [1] is -11.1%; in assay [2], -14.4%; in assay [3], -17.4%; in assay [4], -64.5%; in assay [5], -35.8%; in assay [6] it was 15.7%.
Take `COc1ccc(NC(=S)N/N=C(\C)c2ccccn2)cc1`: the growth inhibition is 81.5% (active) in assay [1]; 91.8% (active) in assay [2]; 94% (active) in assay [3]; 35.4% in assay [4]; 80.1% (active) in assay [5]; 84.8% (active) in assay [6].
For the molecule `O=C(O)Cc1ccc(O)cc1`, the growth inhibition in assay [1] was 6.25%; in assay [2], -25.6%; in assay [3] it was 8.6%; in assay [4] it was 8.45%; in assay [5], -11.7%; in assay [6] it was 1.75%.
